37 compounds from paper PMC5540273 (PLoS ONE, 2017) can be followed below.
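Also: KINOMEscan kinase panel screen.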

The first assay concerns S6K1. The following applies: concentration: 1 μM, replicates: in singlicate; n = 1.
With `O=C(O)C(F)(F)F.O=C(O)C(F)(F)F.O=c1[nH]ccc2nc(N[C@@H]3CCCNC3)nc(Nc3ccc(S(=O)(=O)N4CCOCC4)cc3)c12` [GSK2177277], the “%Inh” value is recorded as 98.8%.

With `COc1cccc(NC(=O)NC2CCN(c3ccnc(Nc4cc(OC)c(OC)c(OC)c4)n3)C2)c1` (centres unmarked) [GSK1379763], the “%Inh” value is 0%.

On to `CCS(=O)(=O)c1ccc(OC)c(Nc2nccc(-c3c(-c4cccc(NC(=O)c5c(F)cccc5F)c4)nn4ncccc34)n2)c1` [GSK326180], for which the “%Inh” value came out at 6%.

Regarding `COC(=O)Nc1nc2cc(Oc3ccc(NC(=O)Nc4cc(C(F)(F)F)ccc4F)cn3)ccc2[nH]1.Cl.Cl` [GW681170], the “%Inh” value is recorded as 12%.

Consider `COc1cc(Nc2nccc(N3CCC(NC(=O)Nc4cccc(C(C)=O)c4)C3)n2)cc(OC)c1OC` (centres unmarked) [GSK1379753], for which the “%Inh” value is 19%.

On to `COc1cc(Nc2nccc(-c3c(-c4cccc(NC(=O)c5c(F)cccc5F)c4)nn4ccccc34)n2)cc(OC)c1OC` [GSK323521], for which the “%Inh” value was 7%.

For `Cl.Cl.NCC(NC(=O)c1cc(-c2ccccc2)c(-c2ccnc3[nH]ccc23)s1)c1ccccc1` (centres unmarked) [GSK1321561], the “%Inh” value is on record as 6%.

Take `Cl.c1ccc(-c2ccc3c(Nc4ccc5[nH]ncc5c4)ccnc3c2)nc1` [GW440137]: the “%Inh” value amounted to 0%.

Turning to `CCn1c(-c2nonc2N)nc2c(C#CC(C)(C)O)ncc(OCCCCN)c21.O=C(O)C(F)(F)F.O=C(O)C(F)(F)F` [GSK507274], the “%Inh” value is given as 1%.

As for `CN1CCN(CCCNc2nccc(-c3c(-c4ccc(F)cc4)nn4cc(C(F)(F)F)ccc34)n2)CC1` [GW621581], the “%Inh” value worked out at 1%.

With `Cl.Cl.NCC(NCc1ccc(-c2ccnc3[nH]ccc23)s1)c1ccccc1` (centres unmarked) [GSK1321565], the “%Inh” value was found to be 53%.

For `COc1cc(Nc2ncc3c(C)nc(-c4cc5ccccc5[nH]4)n3n2)cc(OC)c1OC` [GW869516], the “%Inh” value amounted to 0%.

Take `Nc1ncnc2c1nc(-c1ccccc1)n2-c1ccccc1` [SKF-97293]: the “%Inh” value stood at 29%.

Turning to `O=C(Nc1cccc(-c2nn3ccccc3c2-c2ccnc(Nc3cccc(C(F)(F)F)c3)n2)c1)c1c(F)cccc1F` [GSK292658], the “%Inh” value is on record as 0%.

For the compound `CCCCc1nn2ncccc2c1-c1ccnc(Nc2ccc(N3CCN(C)CC3)cc2)n1` [GW684941], the “%Inh” value came to 0%.

For `Fc1ccc(-c2ncn(C3CCNCC3)c2-c2ccnc(Oc3ccc(-c4ccccc4)cc3)n2)cc1` [SB-245391], the “%Inh” value was found to be 11%.

As for `FC(F)(F)c1ccc(/C=C/c2cncnc2Nc2ccc3[nH]c(Cc4ccccc4)nc3c2)cc1` [GW709199], the “%Inh” value was found to be 0%.

For the compound `CC(=O)N1CCN(c2ccc(Nc3nccc(-c4sc(C(C)C)nc4-c4cccc(NS(=O)(=O)c5cccc(Cl)c5)c4)n3)cn2)CC1` [GSK1660437], the “%Inh” value was 0%.

Turning to `CC(=O)Nc1nc2cnc(Nc3cc(NC(=O)c4cccc(C5(C#N)CC5)c4Cl)ccc3C)nc2s1`, the “%Inh” value stood at 14%.

As for `NCCCC(NC(=O)c1cc(Br)c(-c2ccnc3[nH]ccc23)s1)c1ccccc1.O=C(O)C(F)(F)F.O=C(O)C(F)(F)F` (centres unmarked) [GSK1287544], the “%Inh” value was 58%.

`CN(C)Cc1ccc(-c2ccc3c(Nc4ccc(Oc5ccccn5)cc4)ccnc3c2)o1` [GW567148]: the “%Inh” value came out at 5%.

For `Cn1cc(-c2ccc3c(c2)CCN3C(=O)Cc2cccc(Cl)c2)c2c(N)ncnc21` [GSK2606590], the “%Inh” value was 0%.

Consider `O=c1[nH]cc(-c2ccc(N3CCOCC3)cc2)c2sc(-c3cn[nH]c3)cc12` [GSK2276055], for which the “%Inh” value worked out at 0%.

On to `CN1CCN(Cc2cccc(-c3ccc4c(Nc5ccc(Oc6ccccc6)cc5)ccnc4c3)c2)CC1` [GW578342], for which the “%Inh” value stood at 0%.

With `COc1cccc(-c2ccc3c(NC(=O)C4CC4)n[nH]c3n2)c1` [SB-710903], the “%Inh” value worked out at 8%.

In another assay the test system is SBK1. Particulars: concentration: 1 μM, replicates: in singlicate; n = 1.
As for `Cc1cccc(Nc2nc(N[C@H]3CCNC3)ncc2C(N)=O)c1.Cl` [GSK2197149], the “%Inh” value was 42%.

Take `O=C(Nc1ccccc1F)NC1CCN(c2ccnc(Nc3ccc(F)cc3)n2)CC1` [GSK1379800]: the “%Inh” value is given as 0%.

Consider `CN(C)S(=O)(=O)c1cc(-c2ccc3nccc(-c4cccc(S(N)(=O)=O)c4)c3c2)cnc1N` [GSK1669921], for which the “%Inh” value was 15%.

Take `COc1ccc(CNC(=O)NC2CCN(c3ccnc(Nc4ccc(F)cc4)n3)CC2)cc1` [GSK1379788]: the “%Inh” value was 0%.

Take `Cl.Cl.NCC(C(=O)Nc1cc(Br)c(-c2ccnc3[nH]ccc23)s1)c1ccccc1` (centres unmarked) [GSK1269851]: the “%Inh” value was found to be 3%.

In the case of `COC(=O)Nc1nc2ccc(Oc3ccc(NC(=O)Nc4cc(C(F)(F)F)ccc4F)cc3)cc2n1C.Cl` [GW692089], the “%Inh” value was 4%.

Regarding `Nc1ncc(-c2cccnc2)c2scc(-c3ccc4c(c3)CCN4C(=O)Cc3ccccc3)c12` [GSK683281], the “%Inh” value was 25%.

With `Cc1ccc(C(=O)Nc2ccc(Nc3ccnc4cc(-c5nccs5)ccc34)cc2O)cc1.Cl` [GW494702], the “%Inh” value stood at 6%.

Take `Cn1cc(-c2[nH]c3cc(NC(=O)[C@H](N)C4CCCCC4)cc4c3c2C=NNC4=O)cn1`: the “%Inh” value was 96.2%.

Regarding `CCc1ccc(-c2ccc3c(c2)-c2c(cnn2C)S(=O)(=O)N3C)cc1`, the “%Inh” value came out at 0%.

As to `Nc1ncc(-c2ccc3nccc(-c4ccncc4)c3c2)cc1S(=O)(=O)N1CCOCC1` [GSK1627798], the “%Inh” value is 3%.

Take `O=C(Nc1n[nH]c2nc(-c3ccc(O)cc3)ccc12)C1CC1` [SB-710363]: the “%Inh” value was determined as 0%.

Take `O=C(O)C(F)(F)F.O=C(O)C(F)(F)F.O=c1[nH]ccc2nc(N[C@@H]3CCCNC3)nc(Nc3ccc(S(=O)(=O)N4CCOCC4)cc3)c12` [GSK2177277]: the “%Inh” value stood at 92.7%.

Consider `COc1cccc(NC(=O)NC2CCN(c3ccnc(Nc4cc(OC)c(OC)c(OC)c4)n3)C2)c1` (centres unmarked) [GSK1379763], for which the “%Inh” value is given as 15%.

Regarding `CCS(=O)(=O)c1ccc(OC)c(Nc2nccc(-c3c(-c4cccc(NC(=O)c5c(F)cccc5F)c4)nn4ncccc34)n2)c1` [GSK326180], the “%Inh” value came to 0%.

`COC(=O)Nc1nc2cc(Oc3ccc(NC(=O)Nc4cc(C(F)(F)F)ccc4F)cn3)ccc2[nH]1.Cl.Cl` [GW681170]: the “%Inh” value was determined as 0%.

Turning to `COc1cc(Nc2nccc(N3CCC(NC(=O)Nc4cccc(C(C)=O)c4)C3)n2)cc(OC)c1OC` (centres unmarked) [GSK1379753], the “%Inh” value was found to be 11%.

For the compound `COc1cc(Nc2nccc(-c3c(-c4cccc(NC(=O)c5c(F)cccc5F)c4)nn4ccccc34)n2)cc(OC)c1OC` [GSK323521], the “%Inh” value was 17%.

On to `Cl.Cl.NCC(NC(=O)c1cc(-c2ccccc2)c(-c2ccnc3[nH]ccc23)s1)c1ccccc1` (centres unmarked) [GSK1321561], for which the “%Inh” value was 11%.

Regarding `Cl.c1ccc(-c2ccc3c(Nc4ccc5[nH]ncc5c4)ccnc3c2)nc1` [GW440137], the “%Inh” value was 0%.

On to `CCn1c(-c2nonc2N)nc2c(C#CC(C)(C)O)ncc(OCCCCN)c21.O=C(O)C(F)(F)F.O=C(O)C(F)(F)F` [GSK507274], for which the “%Inh” value is 44%.

Turning to `CN1CCN(CCCNc2nccc(-c3c(-c4ccc(F)cc4)nn4cc(C(F)(F)F)ccc34)n2)CC1` [GW621581], the “%Inh” value is on record as 8%.

`Cl.Cl.NCC(NCc1ccc(-c2ccnc3[nH]ccc23)s1)c1ccccc1` (centres unmarked) [GSK1321565]: the “%Inh” value is given as 57%.

Regarding `COc1cc(Nc2ncc3c(C)nc(-c4cc5ccccc5[nH]4)n3n2)cc(OC)c1OC` [GW869516], the “%Inh” value is 0%.

Regarding `Nc1ncnc2c1nc(-c1ccccc1)n2-c1ccccc1` [SKF-97293], the “%Inh” value is 53%.

As for `O=C(Nc1cccc(-c2nn3ccccc3c2-c2ccnc(Nc3cccc(C(F)(F)F)c3)n2)c1)c1c(F)cccc1F` [GSK292658], the “%Inh” value is 20%.

Take `CCCCc1nn2ncccc2c1-c1ccnc(Nc2ccc(N3CCN(C)CC3)cc2)n1` [GW684941]: the “%Inh” value worked out at 30%.

Regarding `Fc1ccc(-c2ncn(C3CCNCC3)c2-c2ccnc(Oc3ccc(-c4ccccc4)cc3)n2)cc1` [SB-245391], the “%Inh” value amounted to 52%.

Turning to `FC(F)(F)c1ccc(/C=C/c2cncnc2Nc2ccc3[nH]c(Cc4ccccc4)nc3c2)cc1` [GW709199], the “%Inh” value is 0%.

As for `CC(=O)N1CCN(c2ccc(Nc3nccc(-c4sc(C(C)C)nc4-c4cccc(NS(=O)(=O)c5cccc(Cl)c5)c4)n3)cn2)CC1` [GSK1660437], the “%Inh” value is reported as 16%.

For `CC(=O)Nc1nc2cnc(Nc3cc(NC(=O)c4cccc(C5(C#N)CC5)c4Cl)ccc3C)nc2s1`, the “%Inh” value is listed as 0%.

As for `NCCCC(NC(=O)c1cc(Br)c(-c2ccnc3[nH]ccc23)s1)c1ccccc1.O=C(O)C(F)(F)F.O=C(O)C(F)(F)F` (centres unmarked) [GSK1287544], the “%Inh” value is 44%.

For the compound `CN(C)Cc1ccc(-c2ccc3c(Nc4ccc(Oc5ccccn5)cc4)ccnc3c2)o1` [GW567148], the “%Inh” value is 8%.

In the case of `Cn1cc(-c2ccc3c(c2)CCN3C(=O)Cc2cccc(Cl)c2)c2c(N)ncnc21` [GSK2606590], the “%Inh” value came to 9%.

Take `O=c1[nH]cc(-c2ccc(N3CCOCC3)cc2)c2sc(-c3cn[nH]c3)cc12` [GSK2276055]: the “%Inh” value was found to be 0%.

For `CN1CCN(Cc2cccc(-c3ccc4c(Nc5ccc(Oc6ccccc6)cc5)ccnc4c3)c2)CC1` [GW578342], the “%Inh” value was found to be 11%.

In the case of `COc1cccc(-c2ccc3c(NC(=O)C4CC4)n[nH]c3n2)c1` [SB-710903], the “%Inh” value came out at 0%.
